# Results filed as inconclusive are left out. Calls of active or inactive are those of the source. Unless noted, the call rests on the fitted dose curve; in most records, active means well fitted curve in the direction sought with a large enough effect; inconclusive means small, poorly fitted or top-dose-only effect, or another doubt; inactive means no such curve, though single readings can be large; an effect the other way counts as inactive or inconclusive.
# Experiments:
# [1] = qHTS drug screen for cell cycle checkpoint inhibitors in PARPi-resistant BRCA-mutant ovarian cancer cell lines. (AID 1963452; calls by dose curve; further: potency means the concentration at half of the fitted maximal effect); settings: PEO1/OlaR viability, CellTiter-Glo luminescence, 96 h; for Z-AUC: stronger effect = lower value
# Summary of the method: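 PEO1, PEO4 and PEO1/OlaR ovarian cancer cells, 600 per well, exposed 96 h at 37C to a dilution series. Viability read by CellTiter-Glo luminescence, normalized to DMSO and empty wells; activity summarized as Z-AUC.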
# [2] = qHTS profiling for inhibitors of Plasmodium falciparum proliferation (AID 504749); further: potency means the concentration at half of the fitted maximal effect;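 on activity, negative = inhibition: 0% = DMSO vehicle and full inhibition = artemisinin control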; on all read-outs here: nearly all actives have a fitted effect of over 60% in size; settings: P. falciparum in erythrocytes, SYBR Green DNA, 72 h; for activity, negative = inhibition: at 28.7 µM (top of the series)
# Summary of the method: (§1)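 Quantitative HTS: compounds pinned into medium, infected erythrocytes added (0.3% parasitemia, 2.5% hematocrit), 72 h culture at 37 C under 5% CO2. Saponin/Triton lysis with SYBR Green I, overnight RT, then fluorescence read.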
# 3D7 = experiment: as above; settings: P. falciparum in erythrocytes, SYBR Green DNA, 72 h; series mostly up to 28.7 µM
# Summary of the method: as §1
# 7G8 = experiment: as above; settings: P. falciparum in erythrocytes, SYBR Green DNA, 72 h; series mostly up to 28.7 µM
# Summary of the method: as §1
# AS120 = experiment: as above; settings: P. falciparum in erythrocytes, SYBR Green DNA, 72 h; series mostly up to 28.7 µM
# Summary of the method: as §1
# ATS189 = experiment: as above; settings: P. falciparum in erythrocytes, SYBR Green DNA, 72 h; series mostly up to 28.7 µM
# Summary of the method: as §1
# CP191 = experiment: as above; settings: P. falciparum in erythrocytes, SYBR Green DNA, 72 h; series mostly up to 28.7 µM
# Summary of the method: as §1
# CP192 = experiment: as above; settings: P. falciparum in erythrocytes, SYBR Green DNA, 72 h; series mostly up to 28.7 µM
# Summary of the method: as §1
# AA1029 = experiment: as above; settings: P. falciparum in erythrocytes, SYBR Green DNA, 72 h; series mostly up to 28.7 µM
# Summary of the method: as §1
# ATS95 = experiment: as above; settings: P. falciparum in erythrocytes, SYBR Green DNA, 72 h; series mostly up to 28.7 µM
# Summary of the method: as §1
# C2A = experiment: as above; settings: P. falciparum in erythrocytes, SYBR Green DNA, 72 h; series mostly up to 28.7 µM
# Summary of the method: as §1
# CP185 = experiment: as above; settings: P. falciparum in erythrocytes, SYBR Green DNA, 72 h; series mostly up to 28.7 µM
# Summary of the method: as §1
# CP194 = experiment: as above; settings: P. falciparum in erythrocytes, SYBR Green DNA, 72 h; series mostly up to 28.7 µM
# Summary of the method: as §1
# CP201 = experiment: as above; settings: P. falciparum in erythrocytes, SYBR Green DNA, 72 h; series mostly up to 28.7 µM
# Summary of the method: as §1
# CP203 = experiment: as above; settings: P. falciparum in erythrocytes, SYBR Green DNA, 72 h; series mostly up to 28.7 µM
# Summary of the method: as §1
# CP211 = experiment: as above; settings: P. falciparum in erythrocytes, SYBR Green DNA, 72 h; series mostly up to 28.7 µM
# Summary of the method: as §1
# CP215 = experiment: as above; settings: P. falciparum in erythrocytes, SYBR Green DNA, 72 h; series mostly up to 28.7 µM
# Summary of the method: as §1
# CP217 = experiment: as above; settings: P. falciparum in erythrocytes, SYBR Green DNA, 72 h; series mostly up to 28.7 µM
# Summary of the method: as §1
# [3] = molecular target: Nuclear receptor subfamily 1 group I member 2 (Homo sapiens) (UniProt O75469); experiment: Dual reporter qHTS for antagonist of Pregnane X Receptor (hPXR) against the NCATS DSHEA and TCM libraries: Luminescence Readout (AID 1920060); settings: hPXR dual reporter cells, luciferase luminescence, antagonist mode; series mostly up to 40 µM;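 further: HepG2 cells carrying hPXR luciferase reporter stimulated with rifampicin at 2 µM; 0% is about no effect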
# Summary of the method: (§2)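 HepG2 hPXR-Luc, 2000 cells/well, charcoal-stripped FBS medium; 5 h attach; RIF 2 uM final; 24 h 37C/5% CO2; CellTiter-Fluor 1 h, fluor 405/540; ONE-Glo 30 min RT, lum.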
# [4] = Dual reporter qHTS for antagonist of Pregnane X Receptor (hPXR) against the NCATS DSHEA and TCM libraries: Fluorescence Readout (AID 1920061); settings: PXR dual reporter cells, antagonist mode; series mostly up to 40 µM; further: 0% is about no effect
# Summary of the method: as §2
# [5] = measured here: PEO1 parental Z-AUC
# Nuclear receptor subfamily 1 group I member 2 (Homo sapiens), sequence (O75469 whole entry, looked up): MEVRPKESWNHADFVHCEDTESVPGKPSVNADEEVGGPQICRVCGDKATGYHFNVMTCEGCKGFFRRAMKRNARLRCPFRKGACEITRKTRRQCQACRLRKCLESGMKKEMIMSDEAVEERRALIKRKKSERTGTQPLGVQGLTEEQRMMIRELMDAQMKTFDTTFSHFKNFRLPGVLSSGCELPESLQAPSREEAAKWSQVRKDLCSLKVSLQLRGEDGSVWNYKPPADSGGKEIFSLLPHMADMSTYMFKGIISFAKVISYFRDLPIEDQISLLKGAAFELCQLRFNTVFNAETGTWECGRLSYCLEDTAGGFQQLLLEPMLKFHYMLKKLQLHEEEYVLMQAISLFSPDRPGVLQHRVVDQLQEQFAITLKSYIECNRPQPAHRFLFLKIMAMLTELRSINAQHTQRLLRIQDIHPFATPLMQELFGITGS
structure (smiles),measurement,setting,value
CCCCCN=C(N)N/N=C/c1c[nH]c2ccc(OC)cc12,Z-AUC,[1],-0.801 (inactive)
same,Z-AUC,[1]; [5],-1.05
same,Z-AUC,[1]; measured here: PEO4 Z-AUC,-1.17
same,Potency,[2]; parasite line A,8.91 µM (active)
same,Potency,[2]; parasite line B,12.6 µM (active)
same,Potency,3D7,8.91 µM (active)
same,Potency,7G8,1 µM (active)
same,Potency,AS120,10 µM (active)
same,Potency,ATS189,5.01 µM (active)
same,Potency,CP191,7.94 µM (active)
same,Potency,CP192,inactive
Cc1ccc(O)c([C@H](CCN(C(C)C)C(C)C)c2ccccc2)c1,Z-AUC,[1],-0.294 (inactive)
same,Z-AUC,[1]; [5],-0.8
same,Z-AUC,[1]; measured here: PEO4 Z-AUC,-0.815
same,Potency,[2]; parasite line A,7.08 µM (active)
same,Potency,[2]; parasite line B,3.98 µM (active)
same,Potency,3D7,6.31 µM (active)
same,Potency,7G8,1 µM (active)
same,Potency,AA1029,3.16 µM (active)
same,Potency,AS120,2.51 µM (active)
same,Potency,ATS189,3.98 µM (active)
same,Potency,ATS95,3.55 µM (active)
same,Potency,C2A,11.2 µM (active)
same,Potency,CP185,10 µM (active)
same,Potency,CP191,7.08 µM (active)
same,Potency,CP192,13.5 µM (active)
same,Potency,CP194,5.36 µM (active)
same,Potency,CP201,13.5 µM (active)
same,Potency,CP203,3.79 µM (active)
same,Potency,CP211,9.53 µM (active)
same,Potency,CP215,6.75 µM (active)
same,Potency,CP217,5.01 µM (active)
C#C[C@]1(O)CC[C@H]2[C@@H]3[C@H](C)CC4=C(CCC(=O)C4)[C@H]3CC[C@@]21C,Z-AUC,[1],-1.06 (inactive)
same,Z-AUC,[1]; [5],-0.281
same,Z-AUC,[1]; measured here: PEO4 Z-AUC,0.766
C=C[C@H]1CN2CC[C@H]1C[C@@H]2[C@@H](O)c1ccnc2ccc(OC)cc12,Z-AUC,[1],-0.544 (inactive)
same,Z-AUC,[1]; [5],-0.182
same,Z-AUC,[1]; measured here: PEO4 Z-AUC,-0.0481
C[C@@H](O)[C@H]1C(=O)N2C(C(=O)O)=C(S[C@@H]3CN[C@H](CNS(N)(=O)=O)C3)[C@H](C)[C@H]12,Z-AUC,[1],-0.121 (inactive)
same,Z-AUC,[1]; [5],0.644
same,Z-AUC,[1]; measured here: PEO4 Z-AUC,0.433
same,"activity, negative = inhibition",[2]; parasite line A,0.841% (inactive)
same,"activity, negative = inhibition",[2]; parasite line B,3.74% (inactive)
same,Potency,3D7,inactive
same,Potency,7G8,inactive
same,Potency,AA1029,inactive
same,Potency,AS120,inactive
same,Potency,ATS189,inactive
same,Potency,ATS95,inactive
same,Potency,C2A,inactive
same,Potency,CP185,inactive
same,Potency,CP191,inactive
same,Potency,CP192,inactive
same,Potency,CP194,inactive
same,Potency,CP201,inactive
same,Potency,CP203,inactive
same,Potency,CP211,inactive
same,Potency,CP215,inactive
same,Potency,CP217,inactive
C#C[C@]1(O)CC[C@H]2[C@@H]3CCC4=CC(=O)CC[C@@H]4[C@H]3CC[C@@]21CC,Z-AUC,[1],-1.07 (inactive)
same,Z-AUC,[1]; [5],-0.819
same,Z-AUC,[1]; measured here: PEO4 Z-AUC,-0.784
same,"activity, negative = inhibition",[2]; parasite line A,-9.46% (inactive)
same,"activity, negative = inhibition",[2]; parasite line B,-6.83% (inactive)
same,Potency,3D7,inactive
same,Potency,AA1029,inactive
same,Potency,AS120,inactive
same,Potency,ATS189,inactive
same,Potency,ATS95,inactive
same,Potency,C2A,inactive
same,Potency,CP185,inactive
same,Potency,CP191,inactive
same,Potency,CP192,inactive
same,Potency,CP194,inactive
same,Potency,CP201,inactive
same,Potency,CP203,inactive
same,Potency,CP211,inactive
same,Potency,CP215,inactive
same,Potency,CP217,inactive
CCOC(=O)[C@H](CCc1ccccc1)N[C@@H](C)C(=O)N1[C@H](C(=O)O)C[C@@H]2CCC[C@@H]21,Z-AUC,[1],-0.637 (inactive)
same,Z-AUC,[1]; [5],-0.134
same,Z-AUC,[1]; measured here: PEO4 Z-AUC,-0.409
Nc1nc(Cl)nc2c1ncn2[C@@H]1O[C@H](CO)[C@@H](O)[C@@H]1F,Potency,[1],0.0977 µM (active)
same,Z-AUC,[1]; [5],-1.93
same,Z-AUC,[1]; measured here: PEO4 Z-AUC,-1.97
CC(=O)O[C@H]1C[C@@H]2CC[C@@H]3[C@H](CC[C@@]4(C)[C@H]3C[C@H]([N+]3(C)CCCCC3)[C@@H]4OC(C)=O)[C@@]2(C)C[C@@H]1N1CCCCC1,Z-AUC,[1],1.73 (inactive)
same,Z-AUC,[1]; [5],1.43
same,Z-AUC,[1]; measured here: PEO4 Z-AUC,1.85
same,"activity, negative = inhibition",[2]; parasite line B,-19.6% (inactive)
same,Potency,3D7,inactive
same,Potency,AS120,inactive
same,Potency,CP194,inactive
CCCCCCCCCCCCCCCC(=O)O,outcome,[3],inactive
same,outcome,[4],inactive
same,"activity, negative = inhibition",[2]; parasite line A,-0.389% (inactive)
same,"activity, negative = inhibition",[2]; parasite line B,7.62% (inactive)
same,Potency,3D7,inactive
same,Potency,7G8,inactive
same,Potency,AA1029,inactive
same,Potency,AS120,inactive
same,Potency,ATS189,inactive
same,Potency,ATS95,inactive
same,Potency,C2A,inactive
same,Potency,CP185,inactive
same,Potency,CP191,inactive
same,Potency,CP192,inactive
same,Potency,CP194,inactive
same,Potency,CP201,inactive
same,Potency,CP203,inactive
same,Potency,CP211,inactive
same,Potency,CP215,inactive
same,Potency,CP217,inactive

# Reference: PubChem BioAssay (NCATS)
